From PubChem BioAssay (NCATS)
Results filed as inconclusive are left out. The call rests on the fitted dose curve; in most records, active means well fitted curve in either direction with a large enough effect (not every such curve was filed as active); inconclusive means small, poorly fitted or top-dose-only effect, or another doubt; inactive means flat fitted curve, though single readings scatter.

Assay: NFAT Signaling Pathway (AID 444);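 further: carbachol stimulus at about its EC50 of 1 µM final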
Conditions: Jurkat NFAT-bla M1, carbachol, beta-lactamase ratio, 5 h; at 7.69 µM (top of the series) unless noted
Method in brief: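 Read-out: CCF4 FRET ratio (460 nm/530 nm) after 1 h RT dye loading, used for %activity and AC50 from titration series. Cells: Jurkat NFAT-β-lactamase/M1 line, treated with compound plus 1 uM carbachol for 5 h, 37 °C.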
On the % scale 0 is the no-effect control and ±100 the full control effect.

Activity change, negative = inhibition, inactive:
CC(=O)NCCNc1nc(-c2cccc(NS(C)(=O)=O)c2)nc2ccccc12 -1.12%
Cc1noc(C)c1-c1nccc(NCCN2CCOCC2)n1 -8.35%
Cc1cnc(CNc2ccnc(-c3cccc(NS(C)(=O)=O)c3)n2)cn1 13.5%
COc1cccc(Cn2c(=O)c(-c3cccc(C#N)c3)nc3cnc(N4CCOCC4)nc32)c1 0.194%
CN(C)C(=O)c1ccc(-c2cncnc2-n2ccnc2)cc1 13%
COc1ccccc1-c1cc(NCc2cnc(C)cn2)ncn1 2.34%
CNc1nc(-c2cccc(C#N)c2)nc2ccccc12 2.31%
COCCNc1nc(-c2c(C)noc2C)nc2ccccc12 22.9%
CN(C)C(=O)c1ccc(-c2ccc3ncnc(N4CCOCC4)c3c2)cc1 11.5%
COc1ccccc1CNc1ccnc(-c2ccccc2Cl)n1 -0.207%
COc1cccc(Cn2c(=O)c(-c3ccc(F)cc3)nc3cncnc32)c1 -9.33%
Cc1noc(C)c1-c1nc(NC2CC2)c2ccccc2n1 -6.72%
Cn1cc(-c2nc3cncnc3n(C3CC3)c2=O)c2ccccc21 9.91%
Cn1cc(-c2nc3cncnc3n(Cc3ccccc3Cl)c2=O)c2ccccc21 3.77%
COc1cccc(-c2cc(NCc3cnc(C)cn3)ncn2)c1 -0.299%
CC(=O)NCCNc1nc(-c2ccccc2C)nc2ccccc12 -9.21%
COc1ccc(Oc2ncc3nc(-c4ccc(F)cc4)c(=O)n(Cc4cccs4)c3n2)cc1 -29.2%
COc1ccc2[nH]cc(CCNc3ncncc3-c3cccnc3)c2c1 3.23%
CS(=O)(=O)Nc1cccc(-c2cc(Nc3ccccc3)ncn2)c1 10.9%
COc1ccccc1CNc1cc(-c2ccccc2OC)ncn1 -2.18%
CNc1nc(-c2ccc(C(=O)N(C)C)cc2)nc2ccccc12 23.4%
CN(C)C(=O)c1ccc(-c2nccc(-n3ccnc3)n2)cc1 5.95%
Cc1cnc(CNc2cc(-c3ccccc3Cl)ncn2)cn1 3.5%
CN(Cc1ccco1)c1cc(-c2cccc(C#N)c2)ncn1 11.4%
Cc1ccccc1-c1nc(N(C)C)c2ccccc2n1 -0.255%
Cc1noc(C)c1-c1nccc(NCc2ccccc2)n1 -7.38%
Cc1cnc(CNc2cc(-c3ccccc3C(F)(F)F)ncn2)cn1 10.7%
CN(C)C(=O)c1ccc(-c2ccc3ncnc(N4CCNCC4)c3c2)cc1 4.61%
COc1cccc(-c2cc(NCc3cccnc3)ncn2)c1 0.0139%
COc1ccc2[nH]cc(CCNc3ccnc(-c4ccc5c(c4)OCO5)n3)c2c1 -4.51%
COc1ccc(CNc2ncncc2-c2ccc(C(=O)N(C)C)cc2)c(OC)c1 18.9%
Cn1c(=O)c(-c2cc(F)cc(F)c2)nc2cncnc21 3.39%
COc1cccc(-c2cncnc2NCc2cnc(C)cn2)c1 8.15%
COc1ccccc1-c1nc(NCCN2CCOCC2)c2ccccc2n1 -28.2%
Cc1cnc(CNc2cc(-c3cccnc3)ncn2)cn1 -1.2%
Cc1cnc(CNc2cc(-c3ccccc3C)ncn2)cn1 14%

Assay: Stat Signaling Pathway (AID 446);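 further: ME-180 cervical cancer cells given 40 pM IL-6 alongside compound; SIE-controlled beta-lactamase reporter measured as 460/530 nm FRET emission ratio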
Conditions: ME-180 (cervical carcinoma) SIE beta-lactamase reporter, IL-6 stimulated, 5 h; at 7.69 µM (top of the series) unless noted
Method in brief: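 Overnight-plated ME-180 cells bearing a STAT Inducible Element beta-lactamase reporter; 5 h co-exposure to compound and 40 pM IL-6; values normalized to 300 pM IL-6 and 125 nM JAK inhibitor controls.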

activity, negative = inhibition, inactive:
CC(=O)NCCNc1nc(-c2cccc(NS(C)(=O)=O)c2)nc2ccccc12 -3.86%
Cc1noc(C)c1-c1nccc(NCCN2CCOCC2)n1 2.66%
Cc1cnc(CNc2ccnc(-c3cccc(NS(C)(=O)=O)c3)n2)cn1 4.11%
COc1cccc(Cn2c(=O)c(-c3cccc(C#N)c3)nc3cnc(N4CCOCC4)nc32)c1 18.9%
CN(C)C(=O)c1ccc(-c2cncnc2-n2ccnc2)cc1 3.39%
COc1ccccc1-c1cc(NCc2cnc(C)cn2)ncn1 2.04%
CNc1nc(-c2cccc(C#N)c2)nc2ccccc12 6.92%
COCCNc1nc(-c2c(C)noc2C)nc2ccccc12 17.6%
CN(C)C(=O)c1ccc(-c2ccc3ncnc(N4CCOCC4)c3c2)cc1 -8.9%
COc1ccccc1CNc1ccnc(-c2ccccc2Cl)n1 -0.645%
COc1cccc(Cn2c(=O)c(-c3ccc(F)cc3)nc3cncnc32)c1 -13.6%
Cc1noc(C)c1-c1nc(NC2CC2)c2ccccc2n1 7.05%
Cn1cc(-c2nc3cncnc3n(C3CC3)c2=O)c2ccccc21 -6.67%
COc1cccc(-c2cc(NCc3cnc(C)cn3)ncn2)c1 -1.25%
CC(=O)NCCNc1nc(-c2ccccc2C)nc2ccccc12 7.37%
COc1ccc(Oc2ncc3nc(-c4ccc(F)cc4)c(=O)n(Cc4cccs4)c3n2)cc1 -8.36%
COc1ccc2[nH]cc(CCNc3ncncc3-c3cccnc3)c2c1 2.25%
CS(=O)(=O)Nc1cccc(-c2cc(Nc3ccccc3)ncn2)c1 3.87%
COc1ccccc1CNc1cc(-c2ccccc2OC)ncn1 -12.6%
CNc1nc(-c2ccc(C(=O)N(C)C)cc2)nc2ccccc12 -0.956%
CN(C)C(=O)c1ccc(-c2nccc(-n3ccnc3)n2)cc1 8.25%
Cc1cnc(CNc2cc(-c3ccccc3Cl)ncn2)cn1 2.17%
CN(Cc1ccco1)c1cc(-c2cccc(C#N)c2)ncn1 8.43%
Cc1ccccc1-c1nc(N(C)C)c2ccccc2n1 6.41%
Cc1noc(C)c1-c1nccc(NCc2ccccc2)n1 -0.39%
Cc1cnc(CNc2cc(-c3ccccc3C(F)(F)F)ncn2)cn1 8.02%
CN(C)C(=O)c1ccc(-c2ccc3ncnc(N4CCNCC4)c3c2)cc1 -3.14%
COc1cccc(-c2cc(NCc3cccnc3)ncn2)c1 -7.08%
COc1ccc2[nH]cc(CCNc3ccnc(-c4ccc5c(c4)OCO5)n3)c2c1 -13.4%
COc1ccc(CNc2ncncc2-c2ccc(C(=O)N(C)C)cc2)c(OC)c1 -21%
Cn1c(=O)c(-c2cc(F)cc(F)c2)nc2cncnc21 5.34%
COc1cccc(-c2cncnc2NCc2cnc(C)cn2)c1 7.19%
COc1ccccc1-c1nc(NCCN2CCOCC2)c2ccccc2n1 29.7%
Cc1cnc(CNc2cc(-c3cccnc3)ncn2)cn1 -0.57%
Cc1cnc(CNc2cc(-c3ccccc3C)ncn2)cn1 4.06%
